Data as given in PubChem BioAssay (NCI).
About 83,000 compounds went through this panel and 20% of them were active in at least one assay; those are over-represented in the sample as a whole.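 Percent growth is the endpoint: 0 to 100 indicates growth inhibition (40 means 60% inhibition), 0 means no net growth, and negative values indicate cell death.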 The source made the active and inactive calls. Rule for the calls: active = growth percent below 10; inactive = the rest.

The compounds below were run on ACHN renal (assay: NCI-60 one-dose screen, 48 h (100 = growth as untreated, 0 = no growth, -100 = all killed)). Conditions: 10 µM unless noted.

Row | Structure (SMILES) | growth
1 | OCCn1cc(-c2nc3ccc4[nH]ncc4c3c3c2CCCC3)cn1 | 16.3% (inactive)
2 | O=C1Nc2cc(-c3ccc(NS(=O)(=O)c4ccc([N+](=O)[O-])cc4)cc3)ccc2/C1=C/c1ccc[nH]1 | -62.5% (active)
3 | O=C(Cn1c(-c2ccccc2)nc2ccccc21)N=Nc1c(O)[nH]c2ccc(Br)cc12 | -80% (active)
4 | Cc1nc2sccn2c1-c1nnc(SCc2ccccc2)o1 | 92.6% (inactive)
5 | CCC1(OC(=O)c2ccccc2SSCCOC(=O)CCCCC2SCC3NC(=O)NC32)C(=O)OCc2c1cc1n(c2=O)Cc2cc3ccccc3nc2-1 (stereo not drawn) | 20.3% (inactive)
6 | C=CC(=O)Nc1ccc(C(=O)/C=C/c2ccc(N(C)C)cc2)c(O)c1 | -47.5% (active)
7 | COc1ccc(C(=O)c2cc(C(C)=O)c3c(C)cc(C)cn23)cc1 | 56.6% (inactive)
8 | Cc1ccc(S(=O)(=O)N(CCn2ccnc2[N+](=O)[O-])CCn2ccnc2[N+](=O)[O-])cc1 | 101% (inactive)
9 | Cc1ccc(S(=O)(=O)Nc2ccc(-c3ccc4c(c3)NC(=O)/C4=C\c3ccc[nH]3)cc2)cc1 | 93.5% (inactive)
10 | COc1ccc2c(c1)C(=O)N(C)C2C1c2c(cc3c(c2OC)OCO3)CCN1C (stereo not drawn) | 46.5% (inactive)
11 | Cc1ccc(C2CC(c3ccc(NC(=O)Nc4ccccc4)cc3)=NN2c2ccc(S(N)(=O)=O)cc2)cc1 (stereo not drawn) | -100% (active)
12 | COC(=O)c1cc(C(=O)C(Br)Br)n2c1ccc1c3ccccc3ccc12 | 36.2% (inactive)
13 | COc1ccc2c(c1)N=c1c-2cc2c(O)[nH]c(=S)n2c1=O | 44.9% (inactive)
14 | O=Cc1cncc(-c2ccc3ncnc(N4CCc5cc(F)c(Cl)cc54)c3c2)c1 | 11.5% (inactive)
15 | CC1=C(C(=O)OC(C)C)C(c2ccc(O)cc2)NC(=O)N1 (stereo not drawn) | 106% (inactive)
16 | COC(=O)CSC1=C(C)C(=O)C(OC)=C(OC)C1=O | 96.4% (inactive)
17 | O=C1Nc2ccccc2/C1=C/C(=O)c1cc2ccccc2oc1=O | -47.6% (active)
18 | COC(=O)c1ccc(-c2c(-c3ccccc3)c(F)c3oc(C(=O)OC)c(N)c3c2-c2ccccc2)cc1 | 102% (inactive)
19 | COc1cc(-c2ccc3ncnc(N4CCc5ccc(Cl)cc54)c3c2)cnc1Cl | 14.1% (inactive)

Row | Structure (SMILES) | growth
20 | Oc1cncc(-c2ccc3ncnc(N4CCc5cc(F)c(Cl)cc54)c3c2)c1 | 46% (inactive)
21 | Nc1cc(-c2c[nH]c3ccc(F)cc23)nc2cc(-c3c[nH]c4ccccc34)nn12 | 6.95% (active)
22 | C/C(=N\Nc1ccc(S(N)(=O)=O)cc1)c1cnn(-c2cc(=O)[nH]c3ccc(Br)cc23)c1C | 81% (inactive)
23 | O=C(Cn1c(-c2ccccc2)nc2ccccc21)N=Nc1c(O)[nH]c2ccc(Cl)cc12 | -47.3% (active)
24 | COC(=O)c1c(C(=O)OC)c2ccc3c4ccccc4ccc3n2c1C(=O)OC | 109% (inactive)
25 | COc1sc(/C=N/NC(=O)c2[nH]c3ccc(Br)cc3c2-c2ccccc2)cc1Br | 7.58% (active)
26 | O=C(NNC(=O)c1ccc(OCc2nc3ccc(Cl)cc3[nH]2)cc1)Nc1ccc(Cl)c(Cl)c1 | 106% (inactive)
27 | COc1ccc(NC(=O)CSc2nnc(-c3ccc(-c4nc5ccc(Cl)cc5[nH]4)cc3)o2)cc1 | 2.97% (active)
28 | O=C1Nc2ccc(F)cc2/C1=C/C(=O)c1cc2ccccc2oc1=O | 62.5% (inactive)
29 | Cn1cc(-c2cc(N)n3nc(-c4c[nH]c5ccccc45)cc3n2)c2ccccc21 | -100% (active)
30 | COc1nc(N)ncc1-c1ccc2ncnc(N3CCc4cc(F)c(Cl)cc43)c2c1 | -84.7% (active)
31 | CN1CCN(C(=O)Oc2cc3c(c4ccccc24)[C@H](CCl)CN3C(=O)c2cc3cc(OCCCN4CCC4)ccc3[nH]2)[C@@H]2CSSC[C@H]21 | -22.8% (active)
32 | COc1ccc2[nH]cc(-c3cc4nc(-c5cn(C)c6ncccc56)cc(N)n4n3)c2c1 | 7.66% (active)
33 | COc1ccc(N=Nc2c(N)nn3c(-c4ccc(OC)c(OC)c4)ccnc23)cc1 | 77.4% (inactive)
34 | Cc1ccc2nc(NC(=O)Nc3cccc(Cl)c3)sc2c1 | 105% (inactive)
35 | COc1ccc(Nc2ncnc3sc4c(c23)CCN(Cc2ccccc2)C4)cc1 | 77% (inactive)
36 | O=C1/C(=C/C=C/c2ccco2)SC(=S)N1CC(=S)C1C=CS(=O)(=O)C1 (stereo not drawn) | 100% (inactive)
37 | CC1=C(C(=O)OCc2ccccc2)C(c2cccc3ccccc23)n2c(nc3ccccc32)N1 (stereo not drawn) | 41.1% (inactive)
38 | CN(C)c1nc(NCCNS(=O)(=O)c2ccc(C(=O)/C=C/c3ccccc3)cc2)nc(N2CCOCC2)n1 | 87% (inactive)
